Bioassay records: PubChem, National Center for Advancing Translational Sciences (NCATS)
Shown are actives, neighbours in structure and some others; about 1.7% of the full set was active somewhere.
LDHA block – inhibitors of human lactate dehydrogenase A; 0.15% of 480,000 active; purified LDHA, NADH/diaphorase-resazurin fluorescence; stronger effect = lower value; activity change, % (values are at about 110 or 230 µM); AID 1347041; in the data active = activity change below about -30%; inconclusive = mostly about -25% to -30%;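 also: plate controls were DMSO wells for no effect and wells without enzyme for full effect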
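Resorufin fluorescence (ex540/em590), read at 0 and 20 min after diaphorase/resazurin addition, reports the NADH left after a 5 min room-temperature reaction of 2 nM human LDH5 with 0.06 mM NADH and 0.2 mM pyruvate.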
GLP1R ag – GLP-1 receptor (human) agonism | P43220 | HEK293 GLP-1R CRE-luciferase, luminescence, 4-6 h; cells express a hypersensitive GLP-1R form | Potency, µM (doses to about 45.6 µM), for inactives: top-dose activation, usual class: activators | 0.007% of 380,000 active | AID 624172; also: potency is read from the fitted curve at half-maximal effect; % of control where 0% means no effect
GLP-1R inv ag – inverse agonists of human GLP-1 receptor | P43220 | HEK293 GLP-1R CRE-luciferase, luminescence, 24 h; GLP-1R form is constitutively active | Potency, µM (doses to about 38.3 µM), for the others: at the highest dose activity change, negative = inhibition, usual class: inhibitors | 1.6% of 410,000 active | AID 624417; also: potency is read from the fitted curve at half-maximal effect; % is scaled to controls: 0 for no effect and ±100 for the full control effect; nearly all actives have a fitted effect of over 55% in size
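Using stably transfected HEK293 (constitutively active GLP-1R, cAMP-luciferase reporter), compounds were incubated 24 hr and luciferase measured by luminescence.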
GLP1R cytotox – cytotoxic in the GLP-1 receptor inverse agonist counter-screen; HEK293 cAMP-luciferase reporter cells, luminescence, 24 h; Potency, µM (doses to about 38.3 µM), for inactives: top-dose activity change, negative = inhibition, hits mostly inhibitors; 0.13% of 410,000 active;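 also: loss of luciferase light is scored as toxicity; potency is read from the fitted curve at half-maximal effect; % is scaled to controls: 0 for no effect and ±100 for the full control effect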
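1536-well qHTS counterscreen of the MLSMR; 200 cells/uL, 12 h pre-incubation, 23 nL cpd, 24 h at 37 deg C 5% CO2, luciferase detection reagent, 12 min RT, luminescence. Inhibition = undesired.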
PTHR1 ag – agonists of human PTHR1 parathyroid hormone receptor | 0.075% of 410,000 active | Potency, µM (highest dose often 115 µM), for the others: at the top dose activation, hits mostly activators | HEK293 GP2 PTHR1 cells, GloSensor cAMP luminescence, 1 h | Q03431; also: potency is read from the fitted curve at half-maximal effect; nearly all actives have a fitted effect of over 55% in size
Target sequence (Q03431 whole entry, looked up): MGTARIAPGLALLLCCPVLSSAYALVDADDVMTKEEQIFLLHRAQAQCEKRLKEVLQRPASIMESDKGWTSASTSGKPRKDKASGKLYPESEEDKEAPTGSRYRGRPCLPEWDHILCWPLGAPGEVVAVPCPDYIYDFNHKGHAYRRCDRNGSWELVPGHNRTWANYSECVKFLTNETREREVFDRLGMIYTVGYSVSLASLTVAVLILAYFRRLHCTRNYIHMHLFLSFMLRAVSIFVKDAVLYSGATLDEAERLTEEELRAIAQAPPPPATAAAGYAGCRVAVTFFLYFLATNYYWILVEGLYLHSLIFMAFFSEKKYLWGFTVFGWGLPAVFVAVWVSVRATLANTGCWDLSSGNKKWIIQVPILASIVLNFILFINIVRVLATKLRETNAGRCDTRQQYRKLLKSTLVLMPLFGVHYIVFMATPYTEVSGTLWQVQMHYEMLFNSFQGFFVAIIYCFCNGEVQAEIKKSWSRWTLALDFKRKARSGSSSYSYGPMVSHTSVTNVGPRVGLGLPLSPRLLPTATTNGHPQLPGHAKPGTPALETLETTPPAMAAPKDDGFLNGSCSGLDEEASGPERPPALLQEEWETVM
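HEK-293-derived GP2 cells expressing PTHR1 and a GloSensor cAMP reporter, 3,000/well, plated overnight, given luciferin plus IBMX (each 0.5 mM as added) for 1 h at 37 °C, then compound for 1 h at 37 °C. Luminescence was read after 15 min at room temperature.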
IDH1 R132H inh – blocks human mutant IDH1 R132H enzyme | O75874 | Potency, µM (top dose mostly 76.6 µM), inactives show at the highest dose activity change, negative = inhibition, most hits filed as inhibitors | 0.093% of 390,000 active | AID 602179 | IDH1-R132H enzyme, NADPH consumption, diaphorase/resazurin fluorescence; also: potency is read from the fitted curve at half-maximal effect; % is scaled to controls: 0 for no effect and ±100 for the full control effect; nearly all actives have a fitted effect of over 65% in size
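IDH1-R132H (0.5 ug/mL dispensed) in pH 7.5 Tris buffer was preincubated 30 min with compound, then given a substrate mix of 0.016 mM NADPH and 2 mM alpha-KG for 80 min at room temperature; remaining NADPH was read by diaphorase/resazurin fluorescence.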
* hit, by the source's call; ! = not confirmed by another sample; [ ] = another dose, or the depositor's remark. Unless noted, calls follow the shape of the dose curve; as a rule, active = well fitted curve in the direction sought with a large enough effect; inconclusive = small, poorly fitted or top-dose-only effect, or another doubt; inactive = no such curve, though single readings can be large; an effect the other way counts as inactive or inconclusive.

Screening O=C(NNC1=C(C(=O)C(F)(F)F)CCC1)c1cccc(O)c1 returned LDHA block -1, GLP1R ag 1%, GLP-1R inv ag inconclusive, GLP1R cytotox 1%, PTHR1 ag inactive and IDH1 R132H inh 6%.
CC(=O)c1c(OS(=O)(=O)c2cccc3cc(C)cnc23)ccc2c(C)cc(=O)oc12 was read as LDHA block 5.
CCc1ccc(C(C(=O)NC(C)(C)CC)N(Cc2ccco2)C(=O)Cn2nnc3ccccc32)cc1 (stereo unspecified) was read as LDHA block -9, GLP1R ag -8%, GLP-1R inv ag inconclusive, GLP1R cytotox -18%, PTHR1 ag 2% and IDH1 R132H inh -25%.
Screening Cc1ccc(NC(=O)CSCc2cnn(-c3ccccc3)c2-n2cccc2)c(C)c1 returned LDHA block -5, GLP-1R inv ag inconclusive, GLP1R cytotox 3% and PTHR1 ag -87%.
Screening C=CCn1c(C)c(C(C)=O)c(N2CCN(C(c3ccccc3)c3ccccc3)CC2)nc1=S returned LDHA block -5, GLP1R ag 8%, GLP-1R inv ag 7.1µM*, GLP1R cytotox inconclusive, PTHR1 ag inactive and IDH1 R132H inh -1%.
`COc1cccc2cc(-c3nc(Nc4cccc(C)c4C)sc3C)c(=O)oc12` gave LDHA block -1, GLP-1R inv ag 10µM*, GLP1R cytotox 1%, PTHR1 ag -7% and IDH1 R132H inh -6%.
COc1ccc(CCC(=O)NCC23CC4CC(CC(C4)C2)C3)cc1 was read as LDHA block 1, GLP1R ag 0%, GLP-1R inv ag 6.3µM*, GLP1R cytotox -5%, PTHR1 ag -47% and IDH1 R132H inh -7%.
For O=C(Nc1nc(-c2ccc(Cl)cc2Cl)cs1)c1ccc(OCC2CCCO2)cc1 (stereo unspecified) the results were LDHA block -9, GLP1R ag 5%, GLP-1R inv ag 7.1µM*, GLP1R cytotox -1%, PTHR1 ag -27% and IDH1 R132H inh 2%.
COc1ccc(Br)cc1CNC(=O)C1CCN(c2nnc(-n3cccc3CNc3ccc(C)cc3)s2)CC1 was read as LDHA block -14, GLP-1R inv ag inconclusive, GLP1R cytotox 1% and PTHR1 ag inactive.
`Cc1ccc(NS(=O)(=O)c2ccc(C(=O)NCC3CCCO3)cc2)cc1C` (stereo unspecified) gave LDHA block -1.
Cc1c(C(=O)Nc2ccccc2)cnn1-c1ccccc1 was read as LDHA block 22, GLP1R ag 1%, GLP-1R inv ag inconclusive, GLP1R cytotox -25%, PTHR1 ag -33% and IDH1 R132H inh 7%.
Screening CSc1ccc(/C=C/C(=O)c2ccc(NC(=O)C(C)C)cc2)cc1 returned LDHA block -12, GLP1R ag -12%, GLP-1R inv ag 10µM*, GLP1R cytotox inconclusive, PTHR1 ag inactive and IDH1 R132H inh -2%.
COc1ccc(N/N=C(\C#N)C(=N)SCc2ccccc2)cc1 was read as LDHA block -5, GLP1R ag 13%, GLP-1R inv ag 0.28µM*, GLP1R cytotox inconclusive, PTHR1 ag -37% and IDH1 R132H inh -5%.
COc1ccc(-c2ccc(OC)c([C@H]3[C@@H]4C=CCC[C@@]4(C)C(=O)N3Cc3ccccc3)c2)cc1OC was read as LDHA block -2, GLP1R ag 25%, GLP-1R inv ag -24%, GLP1R cytotox -17%, PTHR1 ag inactive and IDH1 R132H inh -20%[38.3 µM].
For CC(C(=O)NCc1ccco1)n1nc(-c2ccccc2)c2cc(Cl)ccc21 (stereo unspecified) the results were LDHA block -7, GLP1R ag -3%, GLP-1R inv ag -12%, GLP1R cytotox 1%, PTHR1 ag inactive and IDH1 R132H inh -2%.
Screening Cc1ccc2nc(-c3cc(-c4ccccc4)no3)cn2c1 returned LDHA block -11, GLP1R ag 5%, GLP-1R inv ag 4µM*, GLP1R cytotox 9%, PTHR1 ag -29% and IDH1 R132H inh 1%.
Screening CCCCOc1ccc(/C=C(/C#N)c2nc3ccccc3[nH]2)cc1 returned LDHA block -10.
For CCc1c(C#N)c(SCCC(=O)Nc2ccc(OC)cc2)nc2c1C(=O)CC(C)(C)C2 the results were LDHA block -1, GLP1R ag 4%, GLP-1R inv ag inconclusive, GLP1R cytotox 2%, PTHR1 ag inactive and IDH1 R132H inh -4%.
For CN1\C(=C/C=C/C=C/C=[N+](C)C)C(C)(C)c2ccccc21 the results were LDHA block -1, GLP1R ag -1%, GLP-1R inv ag inconclusive, GLP1R cytotox -4%, PTHR1 ag -41% and IDH1 R132H inh 46µM*.
For COc1ccccc1-c1ccc2c(c1)C(C)(Cc1cc(Cl)ccc1C(F)(F)F)C(=O)N2 (stereo unspecified) the results were LDHA block 0, GLP1R ag -7%, GLP-1R inv ag inconclusive, GLP1R cytotox inconclusive and PTHR1 ag -33%.
For CC(C)c1ccc(Nc2c(-c3ccccc3O)nc3cnccn23)cc1 the results were LDHA block 2, GLP1R ag -7%, GLP-1R inv ag 10µM*, GLP1R cytotox 1%, PTHR1 ag -47% and IDH1 R132H inh -8%.
`CC(C)(C)c1ccc(NC(=O)COC(=O)C2(C)CC2(Cl)Cl)cc1` (stereo unspecified) gave LDHA block -1, GLP1R ag 1%, GLP-1R inv ag 3.5µM*, GLP1R cytotox -24%, PTHR1 ag -28% and IDH1 R132H inh 1%.
Cc1ccc(C)c(C(Nc2ccccc2)c2ccc3ccc(C)nc3c2O)c1 (stereo unspecified) was read as LDHA block 9, GLP-1R inv ag 5.6µM*, GLP1R cytotox 12% and PTHR1 ag -26%.
For Nc1nc(O)c(Sc2ccccc2[N+](=O)[O-])c(=O)[nH]1 the results were LDHA block -52*, GLP1R ag 1%, GLP-1R inv ag 20%, GLP1R cytotox -6%, PTHR1 ag inactive and IDH1 R132H inh -1%.
Screening Cc1ccc(NC(=O)N2CCN(c3cc(-c4noc(C)n4)ccc3C)CC2)c(C)c1 returned LDHA block 6, GLP1R ag -7%, GLP-1R inv ag 10%, GLP1R cytotox 3%, PTHR1 ag inactive and IDH1 R132H inh 0%.
For CN(C)c1cccc(C(=O)NNc2c(Cl)cc(Cl)cc2Cl)c1 the results were LDHA block 2.
`Cc1ccc(-n2ncc3c(N(CC(C)C)CC(C)C)ncnc32)c(C)c1` gave LDHA block -4, GLP-1R inv ag 2.8µM*, GLP1R cytotox 1%, PTHR1 ag inactive and IDH1 R132H inh -5%.
For C/C(=N\N(c1ccccc1)c1ccccc1)c1ccc(Br)cc1 the results were LDHA block 3.
`Cc1cc(C)c(NC(=O)CSC2CCCC2)c(Cl)c1` gave LDHA block 0.
For Cc1cc(Sc2nnc(/N=C/N(C)C)s2)c2ccccc2n1 the results were LDHA block -10, GLP1R ag -5%, GLP-1R inv ag 3.2µM*, GLP1R cytotox -7%, PTHR1 ag -35% and IDH1 R132H inh 0%.
Screening O=C(Cc1ccccc1)Nc1cccc(NC(=O)c2cccs2)c1 returned LDHA block -5, GLP1R ag 12%, GLP-1R inv ag 13µM*, GLP1R cytotox 15%, PTHR1 ag inactive and IDH1 R132H inh 7%.
